This assay addresses T1, GST-Co-NF-kB (Capsaspora owczarzaki, UniProt F1ARL5 200-546).
T1 sequence: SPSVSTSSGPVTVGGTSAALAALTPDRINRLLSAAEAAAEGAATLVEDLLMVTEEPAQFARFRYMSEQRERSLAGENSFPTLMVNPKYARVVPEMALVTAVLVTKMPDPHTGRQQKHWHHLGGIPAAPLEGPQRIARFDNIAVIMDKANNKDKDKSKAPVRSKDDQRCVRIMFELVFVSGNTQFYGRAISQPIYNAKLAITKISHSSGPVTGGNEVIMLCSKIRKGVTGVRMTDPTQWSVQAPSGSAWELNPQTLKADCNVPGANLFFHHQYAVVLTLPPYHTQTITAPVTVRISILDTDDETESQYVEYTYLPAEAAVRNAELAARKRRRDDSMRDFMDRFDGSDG
Description: protein-binding microarray (PBM); PBM: ~300 nM protein, 6 mM HEPES pH 7.8, 80 mM KCl, 0.5 mM EDTA, 0.5 mM EGTA, 6% glycerol, 35 ng/ul poly-dIdC, 1% milk, 1 h, room temperature; Ap Aiptasia and Nv Nematostella (sea anemones) / Co Capsaspora / Aq Amphimedon (sponge) / Dm Drosophila / Hu human; RHD is the Rel homology domain; high values mean tight binding. The note with it: dsDNA, one strand shown.
“CCGATTAACATCAGAAATACCCCTGATGTTAATCGGGTCTTGATTCGCTTGACGCTGCTG”: the binding signal is 4.66 z-score.
For “CCGATTAACATCAAATCATTCCCTGATGTTAATCGGGTCTTGATTCGCTTGACGCTGCTG” the value was 3.4 z-score.
For “CCGATTAACATCAGAATTACCCCTGATGTTAATCGGGTCTTGATTCGCTTGACGCTGCTG” the value was 5.87 z-score.
For “CCGATTAACATCAGGGGGGTTAATGATGTTAATCGGGTCTTGATTCGCTTGACGCTGCTG” the value was 3.92 z-score; for “CCGATTAACATCAAAATTCCCCCTGATGTTAATCGGGTCTTGATTCGCTTGACGCTGCTG”, 11.3 z-score; for “CCGATTAACATCAATTCCCCTGATGATGTTAATCGGGTCTTGATTCGCTTGACGCTGCTG”, 5.73 z-score.
In the case of “CCGATTAACATCAGGGGAATACCTGATGTTAATCGGGTCTTGATTCGCTTGACGCTGCTG”, the binding signal worked out at 5.97 z-score.
To “CCGATTAACATCATTCCCGGGAATGATGTTAATCGGGTCTTGATTCGCTTGACGCTGCTG” belongs 5.77 z-score; to “CCGATTAACATCACGAAATCCCCTGATGTTAATCGGGTCTTGATTCGCTTGACGCTGCTG”, 4 z-score; to “CCGATTAACATCAATCTTCCCCCTGATGTTAATCGGGTCTTGATTCGCTTGACGCTGCTG”, 9.37 z-score.
The sequence “CCGATTAACATCAGAGTTCCCCCTGATGTTAATCGGGTCTTGATTCGCTTGACGCTGCTG” registered a binding signal of 8.96 z-score.
For “CCGATTAACATCAGGGGATAACCTGATGTTAATCGGGTCTTGATTCGCTTGACGCTGCTG” the value was 3.7 z-score.
Consider “CCGATTAACATCAGGGGATTCCATGATGTTAATCGGGTCTTGATTCGCTTGACGCTGCTG”, for which the binding signal came to 3.19 z-score.
“CCGATTAACATCAAGGGGGATATTGATGTTAATCGGGTCTTGATTCGCTTGACGCTGCTG” displayed a binding signal of 5.64 z-score.
To “CCGATTAACATCAGGGGGGAAAATGATGTTAATCGGGTCTTGATTCGCTTGACGCTGCTG” belongs 11.5 z-score; to “CCGATTAACATCAAAATCCCCCTTGATGTTAATCGGGTCTTGATTCGCTTGACGCTGCTG”, 6.3 z-score.
For “CCGATTAACATCAGGGGTATTTATGATGTTAATCGGGTCTTGATTCGCTTGACGCTGCTG” the value was 4.66 z-score; for “CCGATTAACATCAGGGAGTTTTATGATGTTAATCGGGTCTTGATTCGCTTGACGCTGCTG”, 2.72 z-score; for “CCGATTAACATCAAGGGGGTTTCTGATGTTAATCGGGTCTTGATTCGCTTGACGCTGCTG”, 2.34 z-score.
To “CCGATTAACATCAAAACTCCCCGTGATGTTAATCGGGTCTTGATTCGCTTGACGCTGCTG” belongs 5.87 z-score.
“CCGATTAACATCAATTTTCCCCATGATGTTAATCGGGTCTTGATTCGCTTGACGCTGCTG” came in with a binding signal of 9.2 z-score.
For “CCGATTAACATCAAAAAATCCCATGATGTTAATCGGGTCTTGATTCGCTTGACGCTGCTG” the value was 2.05 z-score.
For “CCGATTAACATCAGGGGAAAGAATGATGTTAATCGGGTCTTGATTCGCTTGACGCTGCTG” the value was 8.25 z-score.
For “CCGATTAACATCAATTTTCCCACTGATGTTAATCGGGTCTTGATTCGCTTGACGCTGCTG” the value was 4.54 z-score.
In turn, “CCGATTAACATCAAATTTCCCATTGATGTTAATCGGGTCTTGATTCGCTTGACGCTGCTG” displayed a binding signal of 3.32 z-score.
For “CCGATTAACATCAACAAAATCCCTGATGTTAATCGGGTCTTGATTCGCTTGACGCTGCTG” the value was 1.89 z-score; for “CCGATTAACATCAGGGGAAAACATGATGTTAATCGGGTCTTGATTCGCTTGACGCTGCTG”, 8.6 z-score.
To “CCGATTAACATCAGGCCTTTCCCTGATGTTAATCGGGTCTTGATTCGCTTGACGCTGCTG” belongs 1.36 z-score; to “CCGATTAACATCAGGGAGTACCCTGATGTTAATCGGGTCTTGATTCGCTTGACGCTGCTG”, 1.84 z-score.
“CCGATTAACATCAGGACGTCCCCTGATGTTAATCGGGTCTTGATTCGCTTGACGCTGCTG”: the binding signal amounted to 2.18 z-score.
For “CCGATTAACATCACAAAAAACCCTGATGTTAATCGGGTCTTGATTCGCTTGACGCTGCTG” the value was 1.78 z-score.
The sequence “CCGATTAACATCAGATAATCCCCTGATGTTAATCGGGTCTTGATTCGCTTGACGCTGCTG” came in with a binding signal of 4.09 z-score.
For “CCGATTAACATCAGGGAAAGACCTGATGTTAATCGGGTCTTGATTCGCTTGACGCTGCTG” the value was 1.41 z-score.
To “CCGATTAACATCAGGGGAAAAGATGATGTTAATCGGGTCTTGATTCGCTTGACGCTGCTG” belongs 7.74 z-score; to “CCGATTAACATCAGCAATCCCCCTGATGTTAATCGGGTCTTGATTCGCTTGACGCTGCTG”, 4.31 z-score; to “CCGATTAACATCAAGGGGGAATCTGATGTTAATCGGGTCTTGATTCGCTTGACGCTGCTG”, 8.32 z-score.
On to “CCGATTAACATCAATAAAACCCCTGATGTTAATCGGGTCTTGATTCGCTTGACGCTGCTG”, for which the binding signal came to 2.26 z-score.
For “CCGATTAACATCACAAAATTCCCTGATGTTAATCGGGTCTTGATTCGCTTGACGCTGCTG” the value was 5.01 z-score; for “CCGATTAACATCAAGAGATTCCCTGATGTTAATCGGGTCTTGATTCGCTTGACGCTGCTG”, 2.46 z-score; for “CCGATTAACATCAAGGGGAATTCTGATGTTAATCGGGTCTTGATTCGCTTGACGCTGCTG”, 6.89 z-score.

Values taken from paper PMC5700166.
